Among the data in PubChem BioAssay (Tox21) are Potency and outcome values, retold here.

Records with an inconclusive call do not appear. Activity calls are given as the source filed them. Unless noted, calls come from the whole dose curve; as a rule, active = well fitted curve in the direction sought with a large enough effect in the repeat runs; inconclusive = weak or mixed curves; inactive = no such curve, though single readings can be large; an effect the other way counts as inactive or inconclusive.

Assay [1] in a line: qHTS assay to identify small molecule agonists of the vitamin D receptor (VDR) signaling pathway - cell viability counter screen (AID 743224). Note: nearly all actives have a fitted effect of over 50% in size. In short, it runs like this: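 Plated VDR-bla cells (4 h, 37C) received compound, incubated 16 h, then LiveBLAzer substrate 2 h RT; CellTiter-Glo added afterwards, luminescence read at 30 min.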
A short description of assay [2]: qHTS assay to identify small molecule antagonists of the vitamin D receptor (VDR) signaling pathway - cell viability counter screen (AID 743225). Note: nearly all actives have a fitted effect of over 50% in size. In short, it runs like this: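 VDR-bla HEK 293T cells, 4 h pre-incubation at 37C, then compound plus 1-alpha,25-dihydroxyvitamin D3 (3 nM final) for 16 h. After the beta-lactamase FRET read, CellTiter-Glo was added to the same wells; luminescence after 30 min at room temperature.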

The nature of assay [3]: qHTS assay to identify small molecule agonists of the NFkB signaling pathway (AID 1159509; active = well fitted curve in the direction sought with a large enough effect in the signal ratio in the repeat runs, not every such curve was filed as active; the % refers to the signal ratio). In outline: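 NFkB-bla ME-180 cells carry a beta-lactamase reporter under an NF-kB response element. They were plated overnight, then exposed to compounds for 5 h at 37 C. Read-out is LiveBLAzer FRET after 1.5 hr at room temperature (405 nm excitation; 460/530 nm emission).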
Assay [4] is described as follows: qHTS assay to identify small molecule agonists of the NFkB signaling pathway - cell viability counter screen (AID 1159515; calls by dose curve; note: nearly all actives have a fitted effect of over 55% in size). In short, it runs like this: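 Using the same wells as the NFkB reporter read, ME-180 NFkB-bla cells given compounds for 5 hr were assessed for viability via CellTiter-Glo, with luminescence taken after a 30 min room-temperature incubation.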
For orientation: In qHTS, concentration-response curves come from the screen itself.

A short description of assay [5]: qHTS assay to identify small molecule agonists of the endoplasmic reticulum stress response signaling pathway - cell viability counter screen (AID 1159517; calls by dose curve;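 note: HeLa cells carrying an ER stress response element beta-lactamase reporter; nearly all actives have a fitted effect of over 50% in size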). In short, it runs like this: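 CellTiter-Glo was added to wells already read for beta-lactamase FRET, and luminescence was recorded 30 min later. Cells: ESRE-bla HeLa, 1,500 per well, compound exposure 5 hr at 37 C.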

In assay [6] the target is Nuclear receptor ROR-gamma (Homo sapiens) (UniProt P51449). In words: qHTS assay to identify small molecule antagonists of the retinoid-related orphan receptor gamma (ROR-gamma) signaling pathway (AID 1159521; note: nearly all actives have a fitted effect of over 50% in size; note: potency is the fitted concentration of half-maximal effect). In outline: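 Tet-on RORγ CHO cells carrying a ROR response element–luciferase reporter were pretreated with compounds for 2 h, then induced with 1 uM (final) doxycycline hyclate for 16 h at 37 C. Antagonism was read as decreased ONE-Glo luminescence.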

The nature of assay [7]: qHTS assay to identify small molecule agonists of the AP-1 signaling pathway - cell viability counter screen (AID 1159525; calls by dose curve; note: nearly all actives have a fitted effect of over 55% in size). In short, it runs like this: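 ME-180 AP-1-bla, 2500 cells/well, Opti-MEM + 0.5% dialyzed FBS; overnight 37 °C; cpd 15-pt titration, 5 h 37 °C; CellTiter-Glo 30 min RT; luminescence read; normalised to TOAB and DMSO controls.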
Assay [8] can be described thus: qHTS assay to identify small molecule agonists of the RXR signaling pathway - cell viability counter screen (AID 1159529). Note: nearly all actives have a fitted effect of over 50% in size. Note: potency is the fitted concentration of half-maximal effect. In short, it runs like this:
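RXR-alpha-UAS-bla HEK 293T cells in medium with 2% charcoal-stripped FBS were preincubated 5 hr, then exposed to compounds for 16 hr at 37 C. Viability was read as CellTiter-Glo luminescence after 30 min at room temperature.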

Assay [9] in a line: qHTS assay to identify small molecule antagonists of the retinoic acid receptor (RAR) signaling pathway (AID 1159552; note: nearly all actives have a fitted effect of over 50% in size; note: potency is the fitted concentration of half-maximal effect). In short, it runs like this:
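RARE-luc C3RL4 cells; cpds + 1 uM (final) retinol, 6 hr, 37 C/5% CO2; luciferase reagent, 30 min RT, luminescence readout. Inhibitors of retinol-driven signal scored.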

The nature of assay [10]: qHTS assay to identify small molecule antagonists of the retinoid-related orphan receptor gamma (ROR-gamma) signaling pathway - cell viability counter screen (AID 1159520). Note: nearly all actives have a fitted effect of over 50% in size. In outline: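 Tet-on ROR gamma CHO cells (1,000/well) were plated 4 hr, given compounds in DMSO for 2 hr at 37 C, then induced with 1 uM final doxycycline for 16 hr. Viability was read as ATP by CellTiter-Glo luminescence after 30 min.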

Assay [11] can be described thus: qHTS assay to identify small molecule agonists of the AP-1 signaling pathway (AID 1159526; calls by dose curve; note: potency is the fitted concentration of half-maximal effect).
A short description of assay [12]: qHTS assay to identify small molecule antagonists of the retinoid acid receptor (RAR) signaling pathway - cell viability counter screen (AID 1159551). Note: nearly all actives have a fitted effect of over 35% in size. In outline: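 Retinol-stimulated (1 uM final) C3RL4 cells, compound 6 h, 37 C; readout CellTiter-Glo luminescence (ATP) after 30 min RT incubation.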
Assay [13] is described as follows: qHTS assay to identify small molecule agonists of the retinoic acid receptor (RAR) signaling pathway (AID 1159553). The note with it: C3RL4 RARE luciferase reporter, agonist, 6 h; activation: at 73.3 µM (top of the series). In outline: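 Reporter readout comes from luciferase under RARE control in C3RL4 cells; compound exposure lasts 6 hr at 37 C in 5% CO2, and luminescence is recorded following a 30 min room-temperature incubation with reagent.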

Assay [14] deals with Retinoic acid receptor RXR-alpha (Homo sapiens) (UniProt P19793). In words: qHTS assay to identify small molecule agonists of the RXR signaling pathway (AID 1159527; calls by dose curve; note: nearly all actives have a fitted effect of over 35% in size). In outline:
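GeneBLAzer RXR-alpha-UAS-bla HEK 293T cells in medium with 2% charcoal-stripped FBS, pre-incubated 5 hr at 37 C, then exposed to compounds 16 hr. Beta-lactamase reporter read by FRET substrate, 2 hr room temperature, 460/530 nm emission.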

A short description of assay [15]: qHTS assay to identify small molecule antagonists of the estrogen related receptor (ERR) signaling pathway - cell viability counter screen (AID 1224818).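 Note: viability measured after 17.5 h of compound exposure.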 In outline: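 After a 6 h pre-incubation, ERR cells were dosed by pin tool with compounds, positive/negative controls or DMSO alone. Following 17.5 h at 37 C and 30 min with CellTiter-Fluor, fluorescence was recorded.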

The nature of assay [16]: qHTS assay to identify small molecule antagonists of the estrogen related receptor (ERR) signaling pathway (AID 1224819). In outline: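 Luminescence readout (One-Glo, 30 min, RT) of ERR cell line after 18 h compound exposure at 37 C; cells seeded 2,000/well, pre-incubated 6 h, compounds pinned from DMSO stocks.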
A short description of assay [17]: qHTS assay to identify small molecule agonists of the estrogen related receptor (ERR) signaling pathway (AID 1224820). In short, it runs like this:
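ERR reporter cell line (from NTP), 2,000 cells/well, incubated 6 h before compound addition, then 18 h at 37 C. Luminescence measured 30 min after One-Glo reagent at room temperature.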

In assay [18] the test system is estrogen-related receptor alpha (ERRalpha) with PGC-1alpha coactivator, human. In words: qHTS assay to identify small molecule antagonists of the estrogen related receptor signaling pathway with the pleiotropic PPARgamma coactivator (PGC) (AID 1224821; calls by dose curve). In outline:
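PGC/ERR reporter cell line, plated 6 h before compound addition, then exposed 18 h at 37 °C. Luciferase activity read by luminescence 30 min after One-Glo addition; decrease indicates antagonism.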

A short description of assay [19]: qHTS assay to identify small molecule antagonists of the estrogen related receptor signaling pathway with the pleiotropic PPARgamma coactivator (PGC) cell viability counter screen (AID 1224822). In outline: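 PGC/ERR cells were plated at 2,000 per well and allowed 6 h to settle before compound addition. Following 17.5 h at 37 C, CellTiter-Fluor reagent was added and fluorescence was read 30 min later.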

Assay [20] is described as follows: qHTS assay to identify small molecule agonists of the endoplasmic reticulum stress response signaling pathway (AID 1159516; active = well fitted activation curve with a large enough effect in the signal ratio in the repeat runs, not every such curve was filed as active; the % refers to the signal ratio). In outline: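 An ESRE-bla HeLa cell assay: compounds were pin-transferred from DMSO onto overnight-plated cells and left 5 hr at 37 C. Substrate was then loaded for 2 hr at room temperature before reading fluorescence at 460 nm and 530 nm.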

Sequence of Retinoic acid receptor RXR-alpha (Homo sapiens) (P19793 whole entry, looked up): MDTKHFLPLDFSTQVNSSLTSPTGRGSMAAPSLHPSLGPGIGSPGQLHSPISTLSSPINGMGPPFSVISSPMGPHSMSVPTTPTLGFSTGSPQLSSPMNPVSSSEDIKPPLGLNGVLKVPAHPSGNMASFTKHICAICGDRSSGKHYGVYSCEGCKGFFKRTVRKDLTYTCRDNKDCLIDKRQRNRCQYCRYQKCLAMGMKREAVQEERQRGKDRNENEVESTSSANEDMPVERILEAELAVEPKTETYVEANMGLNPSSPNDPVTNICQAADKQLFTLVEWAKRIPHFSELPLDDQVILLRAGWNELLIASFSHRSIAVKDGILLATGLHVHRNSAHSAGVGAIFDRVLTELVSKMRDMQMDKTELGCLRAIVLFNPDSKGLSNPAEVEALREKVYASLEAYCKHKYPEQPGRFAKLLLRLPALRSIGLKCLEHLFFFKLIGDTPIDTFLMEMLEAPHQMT

Turning to `c1csc(SSc2cccs2)c1`, the Potency entry in [1], in [2], in assay [3], in assay [4], in assay [5] and in assay [7] was “inactive” in each case. The Potency in [6] was 24.3 µM (active); in assay [8], 38.9 µM (active); in assay [9], 9.69 µM (active).

Take `CC(C)C=O`: the Potency result in assay [1], in assay [2], in assay [3], in assay [4], in assay [10] and in assay [7] was “inactive” in each case. In addition, the Potency entry in [11], in [8], in assay [12], in assay [9] and in assay [13] was “inactive” each time.

Regarding `C/C=C(/C(=C/C)c1ccc(O)cc1)c1ccc(O)cc1`, the Potency entry in assay [1], in assay [2], in assay [3], in assay [4], in assay [5] and in assay [6] was “inactive” each time. Further, the Potency result in assay [11], in [12] and in assay [13] was “inactive” throughout.

Take `CCCCC(CC)COP(=O)(O)O` (stereo not given): the Potency result in assay [1], in assay [2], in [3], in [4], in [10] and in [6] was “inactive” in each case. The Potency result in assay [7], in [8], in assay [12], in assay [9] and in [13] was “inactive” in each case. The Potency in assay [11] was 39.6 µM (active).

Regarding `C=CC(=O)OCC1CC2CC1C1CCC(COC(=O)C=C)C21` (stereo not given), the Potency result in assay [3], in assay [4] and in [7] was “inactive” throughout. The Potency in [6] is 54.5 µM (active); in assay [8] it was 43.6 µM (active); in assay [9] it was 8.63 µM (active).

`CCOC(=O)/C=C/C(=O)OCC`: the Potency entry in assay [1], in [2], in [3], in assay [4], in assay [10] and in assay [6] was “inactive” each time. The Potency entry in [7], in [11], in assay [14], in assay [8], in assay [12] and in assay [9] was “inactive” throughout. In addition, the Potency entry in assay [13] was “inactive”.

As to `CC=C(Cl)Cl`, the Potency result in assay [1], in [2], in assay [3], in assay [4], in [10] and in assay [6] was “inactive” in each case. Moreover, the Potency result in assay [7], in assay [11], in [14], in assay [8], in assay [12] and in assay [9] was “inactive” in each case. In addition, in assay [13], the Potency entry is “inactive”.

In the case of `O=C(O)CCc1nc(-c2ccccc2)c(-c2ccccc2)o1`, the Potency entry in [1], in assay [2], in assay [3], in assay [4], in assay [10] and in assay [6] was “inactive” each time. Also, the Potency result in [7], in assay [11], in assay [8], in [12] and in assay [13] was “inactive” throughout. In addition, the compound was called inactive in [15], in [16], in assay [17], in assay [18] and in [19].

Regarding `CCOC(=O)c1ccc(I)cc1`, the Potency entry in assay [1], in assay [2], in [3], in assay [20], in assay [5] and in [10] was “inactive” each time. Moreover, the Potency result in assay [6], in assay [7], in assay [14], in [8], in assay [12] and in [9] was “inactive” each time. In addition, the Potency result in assay [13] was “inactive”.

In the case of `C1C[C@@H]2[C@H]3CC[C@H](C3)[C@@H]2C1`, the Potency entry in assay [1], in assay [2], in assay [3], in [20], in assay [5] and in assay [10] was “inactive” in each case. In addition, the Potency entry in assay [6], in [7], in [14], in [8], in assay [12] and in assay [9] was “inactive” throughout. In assay [13], the Potency entry is “inactive”.
